Here are results for 52 molecules from PubChem BioAssay AID1851 (National Center for Advancing Translational Sciences (NCATS), 2009).

Structures are written as SMILES. The campaign covered roughly 16,000 compounds. About 5,100 (32%) were called active. Another 25% or so got no clear call; they are omitted. The list shows a part of the results. A number with no mark means an inactive call. Calls come from the whole dose curve; as a rule, active = well fitted curve in the direction sought with a large enough effect; inconclusive = small, poorly fitted or top-dose-only effect, or effect the other way; inactive = no such curve, though single readings can be large or run the other way.
% is set by controls: 0 for no effect and ±100 for the full control effect.

The target of the assay is Cytochrome P450 3A4 (Homo sapiens) (UniProt P08684). As to the kind of experiment: Cytochrome panel assay with activity outcomes. The note with it: recombinant CYP, pro-luciferin dealkylation, luminescence, p450-cyp3a4; series mostly up to 57.1 µM; activity, negative = inhibition: at the top concentration.
Sequence of Cytochrome P450 3A4 (Homo sapiens) (P08684 whole entry, looked up): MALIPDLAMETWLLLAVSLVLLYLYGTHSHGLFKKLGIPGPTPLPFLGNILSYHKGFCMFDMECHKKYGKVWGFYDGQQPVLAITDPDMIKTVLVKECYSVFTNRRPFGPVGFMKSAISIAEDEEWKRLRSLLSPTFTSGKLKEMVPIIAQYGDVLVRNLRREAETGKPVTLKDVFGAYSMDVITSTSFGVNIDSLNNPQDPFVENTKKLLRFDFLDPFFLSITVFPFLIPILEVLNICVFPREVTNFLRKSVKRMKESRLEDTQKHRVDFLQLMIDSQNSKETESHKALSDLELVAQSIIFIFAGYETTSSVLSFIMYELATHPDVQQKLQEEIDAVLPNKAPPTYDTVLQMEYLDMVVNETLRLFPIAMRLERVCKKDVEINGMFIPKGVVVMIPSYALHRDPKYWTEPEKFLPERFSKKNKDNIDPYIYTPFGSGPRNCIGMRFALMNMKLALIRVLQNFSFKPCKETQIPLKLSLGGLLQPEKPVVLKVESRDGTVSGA
As to `CC(=O)N1CCC2(CCN(Cc3ccncc3)CC2)CC1`, the “activity, negative = inhibition” value was -26.1%. The AC50 is the concentration giving half of the maximal activity seen. With `CCCCCC1=C2CNC(C)(C(=O)OC)C=C2C(C)C1=O` (configuration not stated), the AC50 was 12.6 µM (active).

On to `COC(=O)c1[nH]c2cc(OC)ccc2c1NC(=O)c1ccc2c(c1)OCO2`, for which the AC50 was 7.94 µM (active). For the molecule `Oc1cc(CN2COc3ccccc32)c(O)cc1CNC1CCCCC1`, the “activity, negative = inhibition” value was -5.1% [at 11.4 µM].

Turning to `CNc1cc(-c2c(C)noc2C)ncn1`, the “activity, negative = inhibition” value was -3%. As for `CCn1c2ccccc2c2cc(N=C3SC(CC(=O)Nc4ccccc4)C(=O)N3C)ccc21` (configuration not stated), the AC50 was 5.01 µM (active).

In the case of `NC[C@H]1O[C@H](n2cnc3c(N)ncnc32)C[C@@H]1O`, the “activity, negative = inhibition” value was -10.5% [at 11.4 µM]. On the same count and under the same terms, then `CCOC(=O)N/N=C1/C[C@@H](O)[C@@H](O)[C@@H]2[C@@H]3C(=O)N(CC)C(=O)[C@H]3CC[C@@H]12`, with -14.4% [at 11.4 µM]; and `CN(C)CCC=C1c2ccccc2CCc2ccccc21`, with -25.3%; and `CC12CC(NC(=O)N1c1cccc(C(=O)NCc3ccccc3)c1)c1ccccc1O2` (configuration not stated), with -2.24%. For `COC(=O)c1cc(NC(=O)/C=C/c2ccc3c(c2)OCO3)cc(C(=O)OC)c1`, the AC50 is 0.794 µM (active). For the molecule `O=C(NNC(=S)NC(=O)c1cccnc1)c1ccccc1`, the activity, negative = inhibition was 1.97% [at 2.29 µM].

Consider `CCOc1ccc(N2CC(C(=O)NCc3cccc(C)c3)CC2=O)cc1` (configuration not stated), for which the AC50 is 7.94 µM (active). Regarding `C#CCn1c(S(=O)(=O)Cc2ccc(OC)cc2)nc(-c2ccccc2)c1-c1ccccc1`, the AC50 was 6.31 µM (active). On to `CC(C)Oc1ccc(/C(O)=C2/C(=O)C(=O)N(Cc3cccnc3)C2c2ccco2)cc1` (configuration not stated), for which the concentration at half-maximal activity (AC50) was 14.1 µM (active). Consider `CN(C)CCOC(=O)C1(c2ccccc2)CCOCC1`, for which the “activity, negative = inhibition” value was 3.36%. On to `CC(C)CO/N=C1/[C@H]2O[C@@H]2[C@@H](O)[C@H]2[C@H]1CCn1c(=O)n(C)c(=O)n12`, for which the activity, negative = inhibition is -9.68% [at 11.4 µM].

Turning to `Cc1nc2ccccc2n1CC(=O)N/N=C\c1ccccn1`, the “activity, negative = inhibition” value was -14.7%. On the same count and under the same terms, next, `O[C@H](CCCN1CCN(c2ncc(F)cn2)CC1)c1ccc(F)cc1`: -19.9%.

With `C[C@H](N)C(=O)O`, the “activity, negative = inhibition” value was -5.91%. The same measure, in the same setting: then `CCn1c(CC(C)C)n[nH]c1=S`, with 18.3%.

Consider `COCCNc1ncnc2ccc(-c3cccnc3)cc12`, for which the AC50 was 10 µM (active).

In the case of `Cc1ccc(C2C(C=Nc3c(C)n(C)n(-c4ccccc4)c3=O)=C(c3ccccc3)Oc3ccccc32)cc1` (configuration not stated), the “activity, negative = inhibition” value is -22.8%. Same read-out and setting: next, `NC(=O)C[C@H](NC(=O)Cc1ccc(O)cc1O)C(=O)O`: -18.9%. In the case of `CC(=O)N1CCC2(CC1)CN(Cc1ccccc1)C2`, the “activity, negative = inhibition” value is -12.4%. Still for that read-out and setting: then `Cn1c(=O)c(-c2ccc(Cl)cc2)nc2cncnc21`, with -13.1%. For the molecule `Cc1cc([N+](=O)[O-])nn1Cc1ccccc1F`, the “activity, negative = inhibition” value is -21.8%. On the same count and under the same terms, then `CCN(CC(=O)O)CC(=O)O`, with 0.0109% [at 11.4 µM]; and `O=c1c(-c2cc(F)cc(F)c2)nc2cnc(N3CCOCC3)nc2n1-c1ccccc1`, with -17.5%. With `COc1cccc2cc3c(=O)oc4ccccc4c3nc12`, the activity, negative = inhibition is -6.03% [at 2.29 µM]. As to `CC1=C(C(N)=O)C(c2ccccn2)n2nc(SCc3ccccc3Cl)nc2N1` (configuration not stated), the AC50 is 6.31 µM (active). The same measure, in the same setting: next, `Cc1cnc(CNc2ncnc3ccc(-c4ccoc4)cc23)cn1`: 15.8 µM (active). On to `Cc1cc(C(=O)CC#N)c(C)n1CC(F)(F)F`, for which the AC50 was 3.16 µM (active). On to `C=CCNC(=S)Nc1ccc2nc(C)c(C)nc2c1`, for which the concentration at half-maximal activity (AC50) is 15.8 µM (active).

Consider `Cc1nn(CC(=O)NCCN2CCOCC2)c(C)c1[N+](=O)[O-]`, for which the “activity, negative = inhibition” value was -13.5%.

Turning to `N#Cc1c(-c2ccccc2)ccnc1Oc1ccccc1`, the “activity, negative = inhibition” value is 12.9%. Regarding `CC(=O)c1ccc(NC(=O)C2(c3ccccc3)CCOCC2)cc1`, the “activity, negative = inhibition” value was -28.3%. The same measure, in the same setting: next, `CCOc1ccc(NC(=O)C(=O)NCC2CCCN2CC)cc1` (configuration not stated): -4.42%. `Cn1c(=O)c2[nH]c(CSCc3ccccc3)nc2n(C)c1=O`: the activity, negative = inhibition is -25% [at 11.4 µM]. Regarding `Cc1cccc(/C=N\Nc2cn[nH]c(=O)c2Cl)c1`, the AC50 is 15.8 µM (active). Take `CC(C)CNC(=O)c1ccc(COc2ccc(Cl)cc2Cl)o1`: the AC50 was 20 µM (active). `CN(C)Cc1ccccc1-c1ccc2ncnc(NCc3ccccc3)c2c1`: the AC50 is 15.8 µM (active). Consider `COc1ccc(-c2cc(C(F)(F)F)nc(N3CCN(C)CC3)n2)cc1OC`, for which the “activity, negative = inhibition” value is -6.34%. On the same count and under the same terms, then `CN(Cc1n[nH]c(=S)n1C)S(=O)(=O)c1ccccc1`, with -10.1%.

Turning to `Cc1ccc(N2C(=O)c3n[nH]c(C)c3C2c2ccccn2)cc1` (configuration not stated), the concentration at half-maximal activity (AC50) is 14.1 µM (active). Take `CCN(CC)CCNC(=O)c1ccc(Cl)c(S(=O)(=O)Nc2ccccc2OC)c1`: the AC50 is 14.1 µM (active). As to `O=C(NCCN1CCN(Cc2ccccc2)CC1)C1CC(=O)N(C2CCCC2)C1` (configuration not stated), the “activity, negative = inhibition” value is -22.2%. As to `CCN1CCCC1CNC(=O)CSCc1nc(-c2ccccc2C)oc1C` (configuration not stated), the AC50 was 6.31 µM (active). Still for that read-out and setting: then `CC(=O)N[C@@H](c1ccccc1)[C@]1(C)C[C@H]1[C@@H](C)C(=O)Nc1ccc2ccccc2c1`, with 7.94 µM (active); and `Cc1ccc(CN2CC34C=CC(O3)C(C(=O)NCc3ccc5c(c3)OCO5)C4C2=O)cc1` (configuration not stated), with 0.251 µM (active).

Consider `Cc1cccc(OCC(=O)N/N=C\C=C\c2ccc3c(c2)OCO3)c1C`, for which the AC50 was 2.24 µM (active).

In the case of `COC(=O)CSc1ccc2nnc(-c3ccc(F)cc3)n2n1`, the “activity, negative = inhibition” value is 2.79%.
